The campaign covered roughly 69,000 compounds. About 8,600 (12%) showed an effect of 50% or more. The full list was thinned out, with strong results kept by preference.
Tested on: Plasmodium berghei
Experiment: Screen against P. berghei liver stage (PbLuc), transformed with Luciferase, at 10uM
Assay type: functional, HepG2
Conditions: tested at 10 uM

| SMILES | INHIBITION [%] |
| --- | --- |
| CC(C)Nc1nc(N2CCOCC2)nc2c1CN(CC(=O)N(C)C)CC2 | 20.5 |
| CN(C)C1CCCN(C(=O)c2ccc3sc4c(c3c2)CCNC4=O)CC1 (configuration not stated) | 60.3 |
| CCN(C(=O)c1ccc2nnc(C3CCN(S(C)(=O)=O)C3)n2c1)C(C)C (configuration not stated) | 33.1 |
| c1ccn(Cc2nnc3n2CCCN(Cc2ccoc2)C3)c1 | -13.1 |
| CC(C(=O)NCCCN1CCN(c2ccccc2)CC1)n1cncn1 (configuration not stated) | -16 |
| COc1ccc2[nH]cc(C3CCN(CCC(N)=O)CC3)c2c1 | 36.6 |
| CN(Cc1noc(C(C)(C)C)n1)C1CCCN(c2cccnn2)C1 (configuration not stated) | 66.2 |
| CCc1nccn1-c1cccc(C2CCCN(C3CCCCC3)C2)n1 (configuration not stated) | 24.8 |
| Cn1cc(CN2CCOCC3(CCN(C4CCOCC4)C3)C2)cn1 (configuration not stated) | 11.6 |
| N#CC1(NC(=O)c2ccc(F)c(Br)c2)CCSC1 (configuration not stated) | 51.8 |
| NC(=O)Cc1csc(NC(=O)C2CSCCC(=O)N2)n1 (configuration not stated) | 32.1 |
| c1cc(C2CCN(c3ncnc4c3CCNCC4)CC2)ccn1 | 33.9 |
| O=C(CCO)N1C[C@H]2CN(c3ccccc3)C(=O)[C@H]2C1 | -73.8 |
| COc1cc(F)ccc1C(C(=O)O)N(C)CCN1CCCC1 (configuration not stated) | 40.9 |
| COc1ccc(Nc2nc(N)c(C(C)=O)s2)cc1OC | 27.5 |
| NC(=O)[C@@H]1Cc2ccccc2CN1S(=O)(=O)N1CCCCCC1 | 32 |
| O=C(c1ccc[nH]1)N1Cc2nccn2CC(COc2cccnc2)C1 (configuration not stated) | 3.58 |
| Cc1cc(C(=O)NCCN2CCCCC2C)nn1C(C)(C)C (configuration not stated) | 52.7 |
| N#Cc1ccc(N2CCC3(CC2)CC(Oc2cccnc2)CO3)cc1 (configuration not stated) | 73.3 |
| CCN1C[C@H]2CCN(C(C)=O)CC[C@H]2S1(=O)=O | -26.8 |
| COc1ccccc1CNC(Cc1cccs1)c1nc(C)cs1 (configuration not stated) | 47.2 |
| CN(C)CCN1CCCC12CCN(C(=O)c1cccnc1)CC2 | 11.6 |

| SMILES | INHIBITION [%] |
| --- | --- |
| CCc1nc(CN2CCN(C(C)c3nc(C4CC4)no3)CC2)no1 (configuration not stated) | -23.9 |
| CCN(CC)C(=O)Cn1cc(-c2nc(C(C)C)no2)nn1 | -18.1 |
| O=c1ccc2c(n1CC1CCOCC1)CCN(Cc1ccoc1)CC2 | 5.41 |
| Cc1noc([C@@H]2C[C@H]3OCC[C@H]3N(Cc3sccc3C)C2)n1 | 54.4 |
| OC1(CNc2ccc(F)cc2)CCNCC1 | 6.29 |
| COc1ccc2c(c1)CCCN2C(=O)CN1CCOC(CN(C)C)C1 (configuration not stated) | 3.68 |
| CCS(=O)(=O)N1C[C@@H]2CN(Cc3cnn(C)c3)CCO[C@@H]2C1 | -13 |
| CC(C)N(C)Cc1cncc2c1CCN(CC(=O)N(C)C)C2 | 12.2 |
| COCCN(Cc1cccs1)C(=O)c1ccc(=O)n(C)c1 | -7.66 |
| CN(C(=O)c1ccccn1)c1nnc(C2CCOC2)s1 (configuration not stated) | -13.745 |
| CCc1cnc(CN(C)C2CCN(CCn3cc(C#N)cn3)C2)o1 (configuration not stated) | 52.5 |
| O=c1cc(Cn2ccnc2)nc2n1CCCN(S(=O)(=O)C1CC1)C2 | -10.2 |
| Cc1csc(C2CCCCN2C(=O)CN(C)C(C)C)n1 (configuration not stated) | -19.9 |
| COc1ccc(-c2n[nH]c(C)c2CC(=O)NCCN2CCOCC2)cc1 | 29.3 |
| CCCc1nc(CNc2cc(CS(C)(=O)=O)ccc2Cl)no1 | 52.2 |
| COc1ccc2[nH]cc(C(=O)N3C[C@@H](O)[C@H](NS(C)(=O)=O)C3)c2c1 | 14.6 |
| c1cc(CN2CCN3C[C@H](Oc4cncnc4)C[C@H]3C2)ccn1 | -11.3 |
| CCOCCCC(=O)Nc1cc(C(N)=O)ccc1N1CCCCC1 | 72.1 |
| CCn1cc(NC(=O)C2CCN(Cc3nc(C)c(C)o3)CC2)cn1 | 8.31 |
| COc1ccccc1OCCn1c(C)c(C)oc1=O | 48.2 |
| CN(C)C(=O)N[C@H]1CN(Cc2ccc3c(c2)OCO3)[C@@H]2CCCO[C@H]12 | 27.2 |
| CN(C)C[C@H]1OC[C@@H]2CN(C(=O)NCc3cccc(F)c3)CC[C@@H]21 | 24.9 |

| SMILES | INHIBITION [%] |
| --- | --- |
| CCCc1cc(NCc2cc(C)on2)n2nccc2n1 | 23.8 |
| COc1cc(CNC(C)c2cccc(Cl)c2)cc(OC)c1OC (configuration not stated) | 63.7 |
| O=C(NCc1cccc(F)c1)Nc1ccn(CCN2CCOCC2)n1 | 40.5 |
| Cc1csc(C2(NCCC(=O)N3CCOCC3)CCCC2)n1 | 20.9 |
| CC(C)(C)CC(NC(=O)N1CCS(=O)(=O)CC1)C(F)(F)F (configuration not stated) | -47.8 |
| Cn1ccc(C(=O)N2CCOC3(COCCN(CC4CC4)C3)C2)n1 (configuration not stated) | -25.1 |
| CC(C)n1cnnc1CNC(=O)c1cnn(-c2ccccc2)c1 | -20.3 |
| O=C(c1ccoc1)N1CC[C@@H]2O[C@@H](COCc3ccccn3)CC[C@@H]21 | 53.2 |
| N#CCc1ccc(NC(=O)N[C@H](CO)Cc2ccc(O)cc2)cc1 | 11.6 |
| CCOc1ccc(CN(CCC#N)CCN2CCOCC2)cc1OC | 55.4 |
| COc1ccccc1CN1C(=O)O[C@@H]2CN(C(C)C)C[C@@H]21 | 79.5 |
| O=S(=O)(c1ccc(-c2cnco2)cc1)N1CCCC(O)(CO)CC1 (configuration not stated) | -31.4 |
| CC(C)c1noc(CCNC(=O)N2CCC(O)(C(F)(F)F)C2)n1 (configuration not stated) | 36.5 |
| Cc1c(-c2cc(C(F)F)nc3sc(C(N)=O)c(N)c23)cnn1C | -17.2 |
| O=S(=O)(c1ccc(F)cc1)N1CCCCC1c1cc[nH]n1 (configuration not stated) | 13 |
| O=C(c1ccno1)N1CCC2(CC1)C(=O)Nc1ccccc12 | -19.5 |
| CC(NC(=O)C1=NN(C)C(=O)CC1)c1ccccc1Cl (configuration not stated) | 35.4 |
| O=C(NCc1ccccn1)c1cc2n(n1)CCNC2 | -54.5 |
| Cc1nn(C)c(C)c1NC(=O)CCn1ncc2ccccc21 | 35.8 |
| CCN1CC(COC(=O)c2ccc(Br)cc2F)CC1=O (configuration not stated) | 0.0459 |
| Cc1ccc(C(=O)NC2CCCN(C)C2)c(=O)[nH]1 (configuration not stated) | 8.51 |
| COc1ccccc1CC(=O)NC(C)c1nc2cccnc2n1C(C)C (configuration not stated) | -29.8 |

| SMILES | INHIBITION [%] |
| --- | --- |
| Cc1cc(C)n(CCN2CCC(N(C)Cc3noc(C4CC4)n3)C2)n1 (configuration not stated) | 68.5 |
| Cc1nc(-c2ccsc2)ccc1C(=O)N(C)CC1CC1 | 27.7 |
| NC(=O)c1cnn2c1NCC(CNCCOc1ccccc1)C2 (configuration not stated) | -18.43 |
| NC(=O)CSc1nnc2n1N=CN(c1ccccc1F)C2 | -14.9 |
| Cn1c(CN2CCOCC2)cc(=O)c(O)c1CN1CCCCC1 | 30.2 |
| COCCC(=O)N1CC2(CCN(Cc3ccccc3Cl)CC2)C1 | 69.5 |
| Cc1cc2c(=O)n(CCSc3ncn[nH]3)cnc2s1 | 29.4 |
| CC(Cn1ccnc1)NC(=O)NCCc1ccccn1 (configuration not stated) | 46.5 |
| CC(C)CCN1CCc2nc(N3CCOCC3)nc(NC(C)C)c2C1 | 70.2 |
| Cc1c(C(=O)NC2CCCOc3cc(Cl)ccc32)cnn1C (configuration not stated) | -25.8 |
| O=C(c1ccncc1)N1CCc2ncnc(C3CCOC3)c2CC1 (configuration not stated) | 49.7 |
| Cc1cc(C)nc(Nc2cncc(C3CCCN(S(C)(=O)=O)C3)n2)n1 (configuration not stated) | 29.2 |
| O=C(c1ccncc1)N1Cc2ccccc2OC2(CCOCC2)C1 | 20.5 |
| Cc1cc(NC(=O)CN2CCCC2c2c(C)nn(C)c2C)on1 (configuration not stated) | 5.03 |
| CN(CC(=O)NS(=O)(=O)c1ccsc1)Cc1ccccc1 | 9.76 |
| CCn1nc(C)c(CNC(=O)c2nnc3ccccc3n2)c1C | 58.2 |
| Cc1ccc(C(=O)NCC(c2cnn(C)c2)N(C)C)c(O)c1 (configuration not stated) | 1.19 |
| CN(C)CC(=O)N1CCC2(CC1)Cc1ccccc1CN(C)C2=O | 18.6 |
| Cc1ncc(CN(Cc2ccccn2)Cc2ccccc2Cl)n1C | 69.4 |
| O=C(NCC1CCCO1)c1cc(COc2ccccc2F)[nH]n1 (configuration not stated) | 16.8 |
| Cc1ccc(C2(CN(C)Cc3sccc3C)CCNCC2)nc1 | 6.66 |
| Cc1nc(CN(CCS(C)(=O)=O)C(C)(C)C)no1 | 12.9 |

| SMILES | INHIBITION [%] |
| --- | --- |
| CCn1nc(C)c2ncnc(NCCn3cccn3)c21 | -15 |
| CNc1nc(CNC(=O)Nc2cccc(Cl)c2OC)cs1 | 3.263 |
| O=C(c1cnccn1)N1CCN2C[C@H](Oc3cccnc3)C[C@H]2C1 | 15.6 |
| Cc1c(Cl)c(C(F)(F)F)nn1C(C)C(=O)NC1CCN(C)CC1 (configuration not stated) | 26.8 |
| CC(O)(CNc1ccc(Cl)c(C#N)n1)c1ccsc1 (configuration not stated) | -20.3 |
| CC(C)OC[C@H]1CCC[C@]12CN(S(=O)(=O)c1cn(C)cn1)CCO2 | 1.7 |
| CCNC(=O)[C@@H]1C[C@H](NC(=O)Cn2ccnc2)CN1Cc1ccsc1 | 39.3 |
| COc1cccc(Cl)c1C(C(=O)O)N(C)Cc1nnc(C)o1 (configuration not stated) | 52.2 |
| N#Cc1csc(CN(CC(=O)N2CCCC2)CC2CCCO2)c1 (configuration not stated) | 70.9 |
| CC(C)(C)CC(=O)N1[C@@H](c2ccco2)[C@@H](CO)C[C@]12CCCCNC2=O | 22.2 |
| CCN1CCOCC2(CCCN(c3nncs3)C2)C1 (configuration not stated) | 52.3 |
| CC(C)CNC(=O)[C@H]1CCS(=O)(=O)[C@@H]2CN(c3ncccn3)C[C@H]12 | 35.8 |
| COc1ccc(CC(=O)NC2CCc3nc(C)cn3C2)cc1 (configuration not stated) | 46.6 |
| CCc1[nH]ncc1C(=O)N1CCCC(n2cc(C)cn2)C1 (configuration not stated) | -12.2 |
| CCc1nc(C)c(-c2nccn2CC2CC(=O)N(CC)C2)[nH]1 (configuration not stated) | 55.2 |
| Cc1nc(CN2CCCC(N(C)CCc3cccs3)C2)no1 (configuration not stated) | 3.47 |
| CCS(=O)(=O)N1CCCc2ccc(NC(=O)Cc3ccc(F)cc3)cc21 | 56.1 |
| O=C(c1cccnc1)N1CCn2nnc(COc3cccnc3)c2C1 | 47.8 |
| Cc1cc(CN2CCC(C3CCN(CCc4ccccc4)C3)CC2)[nH]n1 (configuration not stated) | 11.9 |
